# The sample as a whole holds a higher share of the strongest signals than the screen did.
# B1: Actd5 (Actinidia), P84527 (protein)
# chain: ISSCNGPCRDLNDCDGQLICIKGKCNDDPQVGTHICRGTTHSHQPGGCKPSGTLTCRGKSYPTYDCSPPVTSSTPAKLTNNDFSEGGDDGGPSECDESYHNNNERIVALSTGWYNGGSRCGKMIRITASNGKSVSAKVVDECDSRHGCDKEHAGQPPCRNNIVDGSNAVWSALGLDKNVGVVDITWSMA
# Tests used:
# Test in all cases: glycan array binding signal (z-score within array); higher = stronger binding
# Conditions in all cases: glycan notation: IUPAC condensed, linker removed
# [1] = target: Fuc(a1-2)Gal(b1-4)Glc
# In short: (§1)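 The binding signal is a Z-score computed within each array. Data were drawn from 3228 arrays in the Consortium for Functional Glycomics database, restricted to those with a known protein sequence. Scores were averaged over arrays of the same protein sequence at different concentrations or buffers, and over linkers, and negative values can be taken as non-binding.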
# [2] = target: Fuc(a1-2)[GalNAc(a1-3)]Gal(b1-3)GalNAc(b1-3)Gal(a1-4)Gal(b1-4)Glc
# In short: as §1
# [3] = target: Fuc(a1-2)[GalNAc(a1-3)]Gal(b1-3)GlcNAc(b1-2)Man(a1-3)[Fuc(a1-2)[GalNAc(a1-3)]Gal(b1-3)GlcNAc(b1-2)Man(a1-6)]Man(b1-4)GlcNAc(b1-4)GlcNAc
# In short: as §1
# [4] = target: Fuc(a1-2)[GalNAc(a1-3)]Gal(b1-3)GlcNAc(b1-2)Man(a1-3)[Fuc(a1-2)[GalNAc(a1-3)]Gal(b1-3)GlcNAc(b1-2)Man(a1-6)]Man(b1-4)GlcNAc(b1-4)[Fuc(a1-6)]GlcNAc
# In short: as §1
# [5] = target: Fuc(a1-2)[GalNAc(a1-3)]Gal(b1-4)GlcNAc(b1-6)GalNAc
# In short: as §1
# [6] = target: Fuc(a1-3)GlcNAc
# In short: as §1
# [7] = target: Fuc(a1-3)[Gal(b1-4)]GlcNAc(b1-3)Gal(b1-4)[Fuc(a1-3)]GlcNAc(b1-3)Gal(b1-4)[Fuc(a1-3)]GlcNAc
# In short: as §1
# [8] = target: Fuc(a1-3)[Gal(b1-4)]GlcNAc6S
# In short: as §1
# [9] = target: Fuc(a1-3)[GalNAc(b1-4)]GlcNAc6S
# In short: as §1
# [10] = target: Gal(a1-3)Gal
# In short: as §1
# [11] = target: Gal(a1-3)Gal(b1-4)GlcNAc
# In short: as §1
# [12] = target: Gal(a1-3)Gal(b1-4)[Fuc(a1-3)]GlcNAc(b1-2)Man(a1-3)[Gal(a1-3)Gal(b1-4)[Fuc(a1-3)]GlcNAc(b1-2)Man(a1-6)]Man(b1-4)GlcNAc(b1-4)GlcNAc
# In short: as §1
# [13] = target: Gal(b1-3)GalNAc(a1-3)[Fuc(a1-2)]Gal(b1-4)Glc
# In short: as §1
# [14] = target: Gal(b1-3)GlcNAc(b1-6)GalNAc
# In short: as §1
# [15] = target: Gal(b1-3)[GlcNAc(b1-6)]GalNAc
# In short: as §1
# [16] = target: Gal(b1-3)[Neu5Ac(a2-6)]GalNAc
# In short: as §1
# [17] = target: Gal(b1-4)GlcNAc(a1-6)Gal(b1-4)GlcNAc
# In short: as §1
# [18] = target: Gal(b1-4)GlcNAc(b1-2)[Gal(b1-4)GlcNAc(b1-4)]Man(a1-3)[Gal(b1-4)GlcNAc(b1-2)Man(a1-6)]Man(b1-4)GlcNAc(b1-4)GlcNAc
# In short: as §1
# [19] = target: Gal(b1-4)GlcNAc(b1-2)[Gal(b1-4)GlcNAc(b1-6)]Man(a1-6)[GlcNAc(b1-4)][Gal(b1-4)GlcNAc(b1-2)Man(a1-3)]Man(b1-4)GlcNAc(b1-4)GlcNAc
# In short: as §1
# [20] = target: Gal(b1-4)GlcNAc(b1-3)Gal(b1-3)GlcNAc
# In short: as §1
# [21] = target: Gal(b1-4)GlcNAc(b1-3)Gal(b1-4)GlcNAc(b1-2)Man(a1-3)[Gal(b1-4)GlcNAc(b1-3)Gal(b1-4)GlcNAc(b1-2)Man(a1-6)]Man(b1-4)GlcNAc(b1-4)GlcNAc
# In short: as §1
# [22] = target: Gal(b1-4)GlcNAc(b1-3)Gal(b1-4)GlcNAc(b1-3)Gal(b1-4)GlcNAc(b1-3)Gal(b1-4)GlcNAc(b1-3)Gal(b1-4)GlcNAc(b1-2)[Gal(b1-4)GlcNAc(b1-3)Gal(b1-4)GlcNAc(b1-3)Gal(b1-4)GlcNAc(b1-3)Gal(b1-4)GlcNAc(b1-3)Gal(b1-4)GlcNAc(b1-6)]Man(a1-6)[Gal(b1-4)GlcNAc(b1-3)Gal(b1-4)GlcNAc(b1-3)Gal(b1-4)GlcNAc(b1-3)Gal(b1-4)GlcNAc(b1-3)Gal(b1-4)GlcNAc(b1-2)Man(a1-3)]Man(b1-4)GlcNAc(b1-4)[Fuc(a1-6)]GlcNAc
# In short: as §1
# [23] = target: Gal(b1-4)GlcNAc(b1-3)Gal(b1-4)GlcNAc(b1-3)GalNAc
# In short: as §1
# [24] = target: Gal(b1-4)GlcNAc(b1-3)Gal(b1-4)GlcNAc(b1-3)[Gal(b1-4)GlcNAc(b1-3)Gal(b1-4)GlcNAc(b1-6)]GalNAc
# In short: as §1
# [25] = target: Gal(b1-4)GlcNAc(b1-6)[Gal(b1-4)GlcNAc(b1-3)]GalNAc
# In short: as §1
# [26] = target: Gal(b1-4)GlcNAc6P
# In short: as §1
# [27] = target: Gal3S(b1-4)[Fuc(a1-3)]GlcNAc
# In short: as §1
# [28] = target: Gal3S6S(b1-4)GlcNAc
# In short: as §1
# [29] = target: GalNAc(b1-4)GlcNAc6S
# In short: as §1
# [30] = target: GalNAc4S6S(b1-4)GlcNAc
# In short: as §1
binder,measurement,setting,value
B1,glycan array binding signal (z-score),[1],-1.21
same,glycan array binding signal (z-score),[2],-0.038
same,glycan array binding signal (z-score),[3],0.017
same,glycan array binding signal (z-score),[4],1.21
same,glycan array binding signal (z-score),[5],-0.865
same,glycan array binding signal (z-score),[6],-0.676
same,glycan array binding signal (z-score),[7],-0.828
same,glycan array binding signal (z-score),[8],0.273
same,glycan array binding signal (z-score),[9],-1.21
same,glycan array binding signal (z-score),[10],-0.145
same,glycan array binding signal (z-score),[11],0.17
same,glycan array binding signal (z-score),[12],2.94
same,glycan array binding signal (z-score),[13],-0.318
same,glycan array binding signal (z-score),[14],-0.821
same,glycan array binding signal (z-score),[15],-0.2
same,glycan array binding signal (z-score),[16],-1.12
same,glycan array binding signal (z-score),[17],-0.614
same,glycan array binding signal (z-score),[18],0.256
same,glycan array binding signal (z-score),[19],0
same,glycan array binding signal (z-score),[20],-0.59
same,glycan array binding signal (z-score),[21],3.9
same,glycan array binding signal (z-score),[22],0.644
same,glycan array binding signal (z-score),[23],2.99
same,glycan array binding signal (z-score),[24],2.99
same,glycan array binding signal (z-score),[25],-0.2
same,glycan array binding signal (z-score),[26],-1.05
same,glycan array binding signal (z-score),[27],-0.319
same,glycan array binding signal (z-score),[28],0.094
same,glycan array binding signal (z-score),[29],-0.111
same,glycan array binding signal (z-score),[30],-0.058

# — the supplement of paper PMC8728848
